About 79,000 compounds went through this panel and 15% of them were active in at least one assay; those are over-represented in the sample as a whole. A number with no mark means an inactive call. Activity calls are given as the source filed them. Rule as the data show it: active = growth inhibition above about 70%; inactive = the rest.
Key:
[1] = NCI Yeast Anticancer Drug Screen. Data for the rad50 strain (AID 155);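 also: 0% = growth of vehicle-only cultures of the same strain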; details: S. cerevisiae rad50 strain growth inhibition, stronger effect = higher value
Summary of the method: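 Readout: growth inhibition relative to vehicle-treated cultures. Compound exposure was carried out in a genetically defined yeast strain deficient in DNA damage repair.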

[2] = NCI Yeast Anticancer Drug Screen. Data for the mec2-1 strain (AID 157); details: S. cerevisiae mec2-1 strain, stronger effect = higher value
Summary of the method: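 Each compound was tested on mec2-1 yeast, a strain altered in DNA damage repair or cell cycle control. Growth inhibition is reported relative to vehicle.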

[3] = NCI Yeast Anticancer Drug Screen. Data for the sgs1 mgt1 strain (AID 161);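 also: 0% = growth of cultures given vehicle only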; details: S. cerevisiae sgs1 mgt1 strain, stronger effect = higher value
Summary of the method: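 Mutant yeast exposed to compound; growth scored against vehicle-only wells.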

[4] = NCI Yeast Anticancer Drug Screen. Data for the cln2 rad14 strain (AID 165);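 also: 0% = growth equal to vehicle treated cultures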; details: S. cerevisiae cln2 rad14 strain, stronger effect = higher value
Summary of the method: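 Test compounds were added to cln2 rad14 yeast cultures; inhibition of growth was then determined by comparison with vehicle treatment.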

[5] = NCI Yeast Anticancer Drug Screen. Data for the bub3 strain (AID 167); details: S. cerevisiae bub3 mutant strain, stronger effect = higher value
Summary of the method: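 Readout: yeast growth inhibition, expressed relative to vehicle-only wells. The test organism is a mutant strain from a panel with lesions in DNA repair or checkpoint genes.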

[6] = NCI Yeast Anticancer Drug Screen. Data for the mlh1 rad18 strain (AID 175); details: S. cerevisiae mlh1 rad18 strain growth inhibition, stronger effect = higher value
Summary of the method: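 Inhibition values reflect reduced growth of mutant yeast versus vehicle-treated controls following compound exposure; the mutations affect DNA damage repair.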

[7] = at 5.0 µM (retest, dose inferred, filed as 0.5)
[8] = at 50.0 µM (retest, dose inferred, filed as 5.0)

| Compound | growth inhibition [1, 7] | growth inhibition [1, 8] | growth inhibition ([1]; at 50.0 µM) | growth inhibition [2, 7] | growth inhibition [2, 8] | growth inhibition ([2]; at 50.0 µM) | growth inhibition [3, 7] | growth inhibition [3, 8] | growth inhibition ([3]; at 50.0 µM) | growth inhibition [4, 7] | growth inhibition [4, 8] | growth inhibition ([4]; at 50.0 µM) | growth inhibition [5, 7] | growth inhibition [5, 8] | growth inhibition ([5]; at 50.0 µM) | growth inhibition [6, 7] | growth inhibition [6, 8] | growth inhibition ([6]; at 50.0 µM) |
| --- | --- | --- | --- | --- | --- | --- | --- | --- | --- | --- | --- | --- | --- | --- | --- | --- | --- | --- |
| Clc1ccc(CNc2ccc(Cl)c(Cl)c2)cc1 | 8% | 95% (active) | 97.8% (active) | 36% | 97% (active) | 98.2% (active) | 11% | 97% (active) | 98.2% (active) | -10% | 91% (active) | 97.7% (active) | 2% | 96% (active) | 97.5% (active) | 15% | 95% (active) | 97% (active) |
| NCCCCC(N)C(=O)Nc1ccc2ccccc2c1 (configuration not stated) | -1% | 91% (active) | 99% (active) | -41% | 37% | 99% (active) | 0% | 75% (active) | 99.2% (active) | 1% | 24% | 82.8% (active) | -9% | 71% (active) | 99.3% (active) | 0% | 83% (active) | 99% (active) |
| O=C(c1ccc(Oc2ccccc2)cc1)C(C(c1ccccc1)N1CCOCC1)N1CCOCC1 (configuration not stated) | -5% | 35% | 61.1% | 12% | 59% | 62.9% | -9% | 81% (active) | 88.8% (active) | -3% | -1% | 54.4% | 0% | 61% | 73% (active) | 20% | 60% | 75.4% (active) |
| CN(C)c1ccc(C(c2cc3c(cc2O)OCO3)N2CCCC2)cc1 (configuration not stated) | 7% | 99% (active) | 99.2% (active) | 15% | 99% (active) | 99.4% (active) | -3% | 99% (active) | 99.2% (active) | -3% | 99% (active) | 99.1% (active) | 0% | 99% (active) | 99.4% (active) | -7% | 99% (active) | 99.2% (active) |
| COC1OC2COC(c3ccccc3)OC2C(NC(=S)SCc2ccccc2)C1O (configuration not stated) | -3% | 98% (active) | 99.4% (active) | 0% | 98% (active) | 99.3% (active) | -1% | 98% (active) | 99.5% (active) | 3% | 98% (active) | 99.5% (active) | 0% | 99% (active) | 99.2% (active) | 7% | 98% (active) | 99% (active) |
| OCCN=Cc1cccs1 | 1% | 3% | 8.85% | -2% | 5% | 2.8% | -1% | 2% | 2.05% | 0% | 1% | 13.7% | 1% | 2% | 8.25% | -25% | 5% | 3.4% |
| O=S(=O)(NC1CCCCC1)c1ccc2c(c1)OCCOCCOCCOCCO2 | 7% | 22% | 40.3% | 9% | 37% | 23.8% | 0% | 63% | 70.7% (active) | -7% | 39% | 36% | -24% | 53% | 73.2% (active) | 5% | 31% | 65.5% |
| CCN(CC)Cc1cc(Nc2c3ccccc3nc3c2[nH]c2ccccc23)ccc1O | -6% | 18% | 82.5% (active) | 3% | 5% | 8.85% | -8% | -19% | 2.65% | 44% | 44% | -3% | 9% | 3% | -4.65% | -1% | -9% | 33.5% |
| CC1=NOC(=O)/C1=C/C=C/c1ccccc1 | -7% | 47% | 87.1% (active) | 3% | 79% (active) | 86.3% (active) | 9% | 89% (active) | 90.3% (active) | 22% | 28% | 40.1% | -23% | 66% | 60.8% | 2% | 80% (active) | 79.2% (active) |
| COC(=O)C(=O)C(C(=O)C(=O)Nc1ccc(C)cc1C)c1nc2ccccc2[nH]c1=O (configuration not stated) | 21% | 21% | 17% | 8% | 8% | 20.8% | -2% | -2% | 39.2% | 5% | 5% | -57.3% | -6% | -6% | 34% | 7% | 7% | 49.8% |
| Oc1ccccc1C1CCCCC1 | 1% | 38% | 88.5% (active) | 3% | 17% | 84.3% (active) | 0% | 47% | 96.1% (active) | 4% | -10% | 46.6% | -9% | 6% | 73.2% (active) | 4% | 46% | 93.2% (active) |
| O=C(N/N=C/c1ccccc1O)C1Cc2ccccc2C1C(Cl)Cl (configuration not stated) | 51% | 97% (active) | 88% (active) | 36% | 98% (active) | 91.3% (active) | 47% | 99% (active) | 93% (active) | 31% | 95% (active) | 89.5% (active) | 45% | 82% (active) | 90.7% (active) | 59% | 98% (active) | 90.8% (active) |
| S=C(Nc1ccc(Br)c(Cl)c1)SCc1ccc2c(c1)OCO2 | 49% | 97% (active) | 88% (active) | 49% | 98% (active) | 88.9% (active) | 77% (active) | 98% (active) | 88.7% (active) | 50% | 98% (active) | 86.1% (active) | 76% (active) | 98% (active) | 88.2% (active) | 44% | 97% (active) | 87.4% (active) |
| O=C(c1ccc(Br)cc1)C1N=NCC1c1ccccc1 (configuration not stated) | 1% | 36% | -4.75% | 9% | 52% | 64.7% | 4% | -14% | 64.7% | 6% | 65% | 12.8% | 0% | 59% | 86.3% (active) | -4% | 64% | 80.2% (active) |
| CC(C)C1(Cl)CCC2C3(C)CCCC(C)(C(=O)O)C3CC(Cl)C2(Cl)C1Cl (configuration not stated) | 3% | 75% (active) | 80.8% (active) | 5% | 78% (active) | 74.9% (active) | 17% | 61% | 70% (active) | -12% | 84% (active) | 95.8% (active) | 14% | 79% (active) | 72.5% (active) | -15% | 78% (active) | 86.7% (active) |
| COc1cccc(/C=N/N(C)C)c1O | 0% | 29% | 56% | -6% | -17% | 9.05% | -2% | 21% | -1.75% | 0% | -8% | 11.4% | 12% | 29% | 1.4% | 7% | 28% | 19.6% |
| CCOC(=O)c1cnccc1CC1(C#N)c2ccccc2C=CN1C(=O)c1ccccc1 (configuration not stated) | 5% | 67% | 86.7% (active) | -2% | 83% (active) | 83.5% (active) | 4% | 67% | 93.2% (active) | -7% | 68% | 52.2% | 6% | 71% (active) | 75% (active) | 3% | 67% | 89.2% (active) |
| CCCCCCCOC(=O)CSC#N | 61% | 99% (active) | 99.2% (active) | 52% | 99% (active) | 99.3% (active) | 95% (active) | 99% (active) | 99% (active) | 29% | 99% (active) | 98.5% (active) | 86% (active) | 99% (active) | 99.3% (active) | 90% (active) | 98% (active) | 99.3% (active) |
| Cc1ccc(C2(O)CC(c3ccc([N+](=O)[O-])o3)=NN2C(=O)COc2ccc(Cl)cc2)cc1 (configuration not stated) | 46% | 46% | 6.1% | 29% | 29% | 51.9% | 39% | 39% | 52.6% | 11% | 11% | 70.3% (active) | 10% | 10% | 37.6% | 43% | 43% | 34.3% |

— PubChem BioAssay (NCI)
